A selection: hits, their analogues and other compounds. The true share with any hit is near 4.1%.
Anthrax LF prot – inhibitors of Bacillus anthracis lethal factor protease. multiplex microsphere protease cleavage assay, LF. inhibition, % at 10 µM. actives 0.12% (n = 360,000)
BoNT F protease – BoNT F light chain protease inhibition; inhibition, % at 10 µM; AID 588497; Multiplex microsphere protease cleavage assay, flow cytometry; actives 0.22% (n = 360,000); in the data active means inhibition above about 35%, passing the limit was not always enough; inconclusive means no clear call, values can overlap the other calls
MazF activator – MazEF (E. coli) toxin RNase activation; activation, % at 20 µM; FAM/BHQ RNA-DNA oligo cleavage fluorescence, 5 h; P0AE70; actives 0.32% (n = 350,000); in the data active means activation above about 50%
Target sequence (P0AE70 whole entry, looked up): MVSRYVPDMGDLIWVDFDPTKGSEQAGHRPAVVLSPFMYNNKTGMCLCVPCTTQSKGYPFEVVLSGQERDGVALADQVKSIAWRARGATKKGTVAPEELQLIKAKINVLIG
VHR inh abs – inhibitors of human VHR1 phosphatase (DUSP3); P51452; recombinant VHR phosphatase, pNPP absorbance; inhibition, % at 13.3 µM; actives 0.52% (n = 290,000); in the data active means inhibition above about 50%
Target sequence (P51452 whole entry, looked up): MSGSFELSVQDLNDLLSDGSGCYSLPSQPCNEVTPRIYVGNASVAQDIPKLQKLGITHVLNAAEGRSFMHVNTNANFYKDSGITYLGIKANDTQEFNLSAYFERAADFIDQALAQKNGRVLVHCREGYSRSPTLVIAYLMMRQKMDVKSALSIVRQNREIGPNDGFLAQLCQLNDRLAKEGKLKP
Autofluor counter – flagged as autofluorescent in microsphere protease counterscreen; actives 3.1% (n = 360,000); compound autofluorescence counterscreen, microsphere flow cytometry; hits give high values; AID 624483; fluorescence intensity (no concentration beside the values); in the data active means fluorescence intensity above about 16000; inconclusive means no clear call, values can overlap the other calls
BoNT-A LC inh2 – inhibitors of Botulinum neurotoxin A light chain protease; multiplex microsphere protease substrate cleavage, flow cytometry; inhibition, % at 10 µM; actives 0.17% (n = 360,000); AID 588499
A number is an active result; 0 = inactive; ? = inconclusive; - = not tested or not shown. Unless noted, no stated cut-off is given here; in the data, active means inhibition above about 30%; inconclusive means no clear call, values can overlap the other calls; inactive means below that.

SMILES	Anthrax LF prot	BoNT F protease	MazF activator	VHR inh abs	Autofluor counter	BoNT-A LC inh2
O=C1CC(N2CCN(Cc3ccccc3)CC2)C(=O)N1 (stereo not drawn)	0	0	0	0	0	0
O=C(NCc1ccccc1)C1CCCN(S(=O)(=O)c2ccc(Br)cc2)C1 (stereo not drawn)	0	0	0	0	0	0
O=C(CN(CCc1ccccc1)C(=O)CN1C(=O)COc2ccccc21)NCc1ccco1	0	0	0	0	23028	0
Nc1c(C(=O)NC2CCCC2)sc2nc(-c3cccs3)ccc12	0	0	52	0	0	0
O=C(NCC1CC1)c1cccs1	0	0	-	-	0	0
O=C(NCCCCNC(=O)C1CCCC1)C1CCCC1	0	0	0	0	22858	0
Cc1nc(N)[nH]c(=O)c1CCC(=O)OCC(C)C	0	0	0	0	23221	0
O=C(Cc1c(C(=O)O)[nH]c2ccc(Cl)cc12)Nc1ccc2c(c1)OCCO2	0	0	0	52	0	0
CC1=NN(c2ccccc2)C(=O)/C1=C/c1cc(C)n(C2CC2)c1C	0	0	77	0	0	0
COc1ccc2cc(C(c3nnnn3Cc3ccc(F)cc3)N3CCCCCC3)c(=O)[nH]c2c1 (stereo not drawn)	0	0	0	0	0	0
CCOC(=O)N1CCN(C(=O)c2ccc3c(=O)n(-c4ccc(OC)cc4)c(=S)[nH]c3c2)CC1	0	0	0	0	0	0
O=C(NC(=S)Nc1ccccc1)C1CCCCC1	0	0	0	0	0	0
CC(=O)c1ccc(NC(=O)c2cc(CC(C)C)nc3ccccc23)cc1	0	?	0	0	0	0
CN(C)/C=C(\C#N)C(=O)Nc1ccc(F)cc1	0	0	0	0	0	0
COC(=O)c1ccccc1NC(=O)C1CC(=O)N(c2ccccc2)C1 (stereo not drawn)	0	0	0	0	22918	0
CCOC(=O)c1[nH]c(COC(=O)CCOc2ccccc2OC)c(C(=O)OCC)c1C	0	0	0	0	23144	?
COc1ccc(CNC(=O)C2CCN(S(=O)(=O)N3CCC(C)CC3)CC2)c(OC)c1	0	0	0	-	0	0
CCOc1cc2[nH]c(=S)n(C(C)C)c(=O)c2cc1OCC	0	0	0	0	21566	0
Cc1nn(C(C)C(=O)NNC(=S)Nc2ccc(F)cc2)c(C)c1[N+](=O)[O-] (stereo not drawn)	0	0	0	0	24064	0
COc1ccc2cc(C(c3nnnn3Cc3ccccc3)N3CCCCCC3)c(=O)[nH]c2c1 (stereo not drawn)	0	0	0	0	18165	0
CCN(Cc1ccccc1)C(=O)Cn1c(=O)n(CC(=O)NCc2ccco2)c(=O)c2sccc21	0	0	0	0	21886	0
CCOC(=O)C1CCN(C(=O)c2ccc(OC3CCN(C(=O)COC)CC3)cc2)CC1	0	0	0	0	0	0
Cc1ccnc(N=Cc2c(O)ccc3oc4c(c23)CCCC4)c1	-	-	-	0	-	-
